Reference: PubChem BioAssay AID1508621 (National Center for Advancing Translational Sciences (NCATS), 2021)
Inconclusive results are not listed. A call without a number means that no potency is given here. Active and inactive are the calls of the source. Calls follow the shape of the dose curve; as a rule, active = well fitted inhibition curve with a large enough effect; inconclusive = small, poorly fitted or top-dose-only effect; inactive = no such curve, though single readings can be large or run the other way.

Assay: Confirmatory qHTS for Identification of Small Molecule Inhibitors of Huntingtin Promoter Activity; also: nearly all actives have a fitted effect of over 65% in size
Details: HEK293 HTT promoter firefly luciferase reporter, 24 h; series mostly up to 57.5 µM
Outline: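 Plated reporter HEK293 cells (24 h) received library compounds at up to 57.5 uM final or 50 uM PTC124, incubated 24 h at 37C; firefly luciferase luminescence was then recorded with Dual-Glo reagent.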
Potency is read from the fitted curve at half-maximal effect.

SMILES	Potency
O=S(=O)(c1ccc(-c2csc(=Nc3ccc(OC(F)(F)Cl)cc3)n2CCCO)cc1)N1CCCC1	1.9 µM (active)
CCN(CC)CCNC(=O)c1c(C)[nH]c(C=C2C(=O)Nc3ccc(F)cc32)c1C	inactive
CCn1cc(C(=O)N2CCN(c3ccc(C)cc3)C(C)C2)c(=O)c2cc(S(=O)(=O)N3CCCC3)ccc21 (centres undefined)	inactive
CN(C)C(=O)COC(=O)Cc1ccc(OC(=O)c2ccc(N=C(N)N)cc2)cc1	inactive
CSc1ccc(/C=C/c2nc3ccccc3n2S(=O)(=O)c2ccc(F)c(C)c2)cc1	inactive
O=C(Nc1nc2cccc(-c3ccc(CN4CCS(=O)(=O)CC4)cc3)n2n1)C1CC1	inactive
CCOc1ccc(S(=O)(=O)N(C(C)=O)c2ccc3oc(C)c(C(=O)OC)c3c2)cc1	4.78 µM (active)
COc1ccc(N2CCN(C(=O)c3ccc4c(=O)n(CCc5ccc(OC)c(OC)c5)c(=O)[nH]c4c3)CC2)cc1	12 µM (active)
CC(C)OCc1cc(CN2CCN(c3cccc(C(F)(F)F)c3)CC2)c(O)c2ncccc12	9.53 µM (active)
CC(=O)c1ccc(N2CCN(c3ncnc4c3cnn4-c3cc(Cl)ccc3C)CC2)cc1	7.57 µM (active)
O=C(CSc1ccc(-c2ccccn2)nn1)Nc1ccc(F)c(F)c1	inactive
CCS(=O)(=O)c1oc(-c2ccc(F)cc2)nc1S(=O)(=O)c1ccc(Br)cc1	inactive
CCOC(=O)c1ccc(C#Cc2ccc3c(c2)C(C)(C)CCS3)nc1	inactive
CCN(CC)S(=O)(=O)c1ccc(NC(=O)CCc2c(C)nc3cc(-c4ccc(Cl)cc4)nn3c2C)cc1	0.301 µM (active)
